Assay outcomes as filed in PubChem BioAssay.
Mcl1-Bid inh = disrupts binding of human Mcl-1 to Bid peptide; Q07820; inhibition, % at 21.7 µM; 0.97% of 220,000 active; TR-FRET Mcl-1/Bid-Dy647 peptide binding, 1536-well;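 active means compounds that cut the binding signal by more than half at the single screening dose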;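 further: His-tagged Mcl-1 with europium anti-His antibody binding Bid BH3 peptide; 0% = Mcl-1 plus peptide wells and 100% = peptide-only wells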
Target sequence (Q07820 whole entry, looked up): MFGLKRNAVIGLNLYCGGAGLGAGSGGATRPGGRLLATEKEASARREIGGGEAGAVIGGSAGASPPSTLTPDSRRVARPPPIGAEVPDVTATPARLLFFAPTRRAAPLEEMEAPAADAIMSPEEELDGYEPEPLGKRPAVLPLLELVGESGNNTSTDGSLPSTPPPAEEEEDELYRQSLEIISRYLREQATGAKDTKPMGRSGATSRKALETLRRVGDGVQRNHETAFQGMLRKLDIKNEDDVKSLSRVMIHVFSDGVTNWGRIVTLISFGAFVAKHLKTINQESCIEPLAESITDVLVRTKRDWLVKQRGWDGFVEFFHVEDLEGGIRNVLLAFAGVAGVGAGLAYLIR
Bim-Mcl-1 = disrupts Bim peptide binding to human Mcl-1; 0.1% of 190,000 active; inhibition, % at 10 µM; Q07820; AID 1009; Bead-based flow cytometry, Bim peptide-Mcl-1 binding; in the data active means inhibition above about 40%;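 further: 0% = no compound tracer wells and 100% = peptide blocker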
MCL1-BIM inh = MCL1-BIM-BH3 interaction inhibition (human); Q07820; GST-MCL1 / FITC-Bim-BH3 fluorescence polarization; inhibition, % at 10.9 µM; 0.68% of 320,000 active;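 active means inhibition above the mean inhibition of all tested compounds plus 3 SD, set per campaign, cut at about 40% in these data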;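 further: 0% = DMSO wells and 100% = unlabeled Bim-BH3 peptide control; higher means more loss of mP so more displacement of Bim peptide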
Mcl1-Noxa inh = Mcl-1/Noxa interaction inhibition; TR-FRET Mcl-1/Noxa peptide binding, 2 h; inhibition, % at 21.7 µM; 1.5% of 220,000 active; AID 1022;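 active means compounds that cut the protein-peptide binding signal by more than 50% relative to plate controls in a single-dose test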;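 further: His-tagged Mcl-1 with rhodamine Noxa BH3 peptide and terbium anti-His antibody; 0% = Mcl-1 plus Noxa peptide wells and 100% = peptide-only wells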
An asterisk follows results filed as active; x = no result given. Only some compounds are listed: those with a hit (about 2% of all), similar ones and a draw of the others.

SMILES	Mcl1-Bid inh	Bim-Mcl-1	MCL1-BIM inh	Mcl1-Noxa inh
Nc1cc2nc[nH]c2cc1N	-9	8	x	74*
COc1cc(/C=C(/C#N)c2nc3ccccc3[nH]2)ccc1OCC(=O)Nc1ccccc1C	67*	-3	9	-12
CCn1c(SCC(=O)Nc2ccc(N3CCOCC3)cc2)nnc1-c1ccco1	x	x	3	x
CC(=O)c1cccc(NC(=O)C2CCN(C(=O)c3ccc([N+](=O)[O-])cc3)CC2)c1	73*	-2	2	9
CN(C(=O)c1ccc(NC(=O)Cc2ccc(NC(=O)C3CCCN(C(=O)CCc4ccccc4)C3)cc2)cc1)C1CC1 (stereo unspecified)	x	x	0	x
COc1cc(N2C(=O)C=CC2=O)c(OC)cc1Cl	21	x	10	59*
O=C(O)c1nccnc1C(=O)Nc1ccccc1-c1ccccc1	-6	x	-7	1
Cc1ccc(NC(=O)/C=C\C(=O)NCC(=O)O)cc1	-7	0	-1	-3
Cc1ccc(CNC(=O)CCCn2nc(C)c3c(C)n(-c4ccccc4)nc3c2=O)cc1	x	x	0	x
CC(/C=N/n1c(-c2ccco2)n[nH]c1=S)=C\c1ccco1	-47	-3	19	42
CCOC(=O)C1=C(c2ccccc2)OC(N)=C(C#N)C1c1ccc(Cl)s1 (stereo unspecified)	-3	0	-1	14
CNc1ccc(/C=C(\C#N)c2ccccn2)cc1[N+](=O)[O-]	39	-1	40*	64*
COc1ccccc1C(=O)N1CCC(N2CCN(c3ccccc3)CC2)CC1	56*	x	3	-68
COc1ccc(CN(C)C(=O)c2cc(S(=O)(=O)Nc3ccccc3F)ccc2C)c(OC)c1	x	x	-16	x
CCc1c(C(=O)N2CCCN(C)CC2)csc1C	x	x	-9	x
CCN(c1ccc(NC(=O)COC(=O)c2ccc(C)s2)cc1)C(C)C	-8	-1	-6	63*
Cc1sc2cc3c(c(C(=O)c4ccccc4)[n+]2c1C)-c1cccc2cccc-3c12	-25	1	4	23
COc1cc(Cl)c(S(=O)(=O)N2CCCC2)cc1Cl	-11	-2	5	-8
CC(=O)c1cc(C#N)c(NCCCN(C)C)nc1C	56*	3	2	3
COc1cc(OC)c([N+](=O)[O-])cc1/C=N/NC(=O)c1ccncc1	-5	7	14	71*
Cc1cccc2cc(/C=N/NC(=O)c3ccccc3O)c(Cl)nc12	28	-3	2	83*
O=[N+]([O-])c1ccc(-c2nc(NCc3ccccc3)c3ccccc3n2)cc1	39	-6	2	56*
C=CCN1C(=O)/C(=C2/Sc3ccc(OC)cc3N2C)SC1=Nc1cccc(O)c1	54*	-1	-9	58*
Cc1[nH]nc(-c2ccc(OCc3cnn(-c4ccccc4)c3)cc2O)c1Oc1ccccc1F	59*	-1	-1	-11
O=C(NC(=S)N1CCCc2ccccc21)c1ccc(Cl)cc1	-53	-5	10	51*
SMILES	Mcl1-Bid inh	Bim-Mcl-1	MCL1-BIM inh	Mcl1-Noxa inh
CC1=C(C#N)C(=O)NC(=O)/C1=C/c1ccc(-c2ccc(S(N)(=O)=O)cc2)o1	-38	2	19	87*
COCCN1C(=O)c2oc3ccccc3c(=O)c2C1c1cccc(O)c1 (stereo unspecified)	-20	0	1	14
Fc1ccc(Br)cc1C1C=C(c2ccc(Br)cc2)Nc2ncnn21 (stereo unspecified)	13	-1	7	28
Cc1ccc(-c2nn(CC(=O)NCc3cc(-c4nn(C)c(=O)c5ccccc45)ccc3C)c(=O)c3ccccc23)cc1	79*	1	3	-48
Cc1cc(/C=N/NC(=O)COc2cccc3cccnc23)c(C)n1-c1ccc(O)cc1	-10	-1	9	72*
COC(=O)Cc1ccc(NC(C)=O)cc1	x	x	-9	x
COC(=O)c1sc(-c2ccc(Cl)cc2)cc1N	-21	x	3	13
O=C(OCCN1C(=O)c2cccc3c(N4CCOCC4)ccc(c23)C1=O)c1ccccc1Cl	-12	2	-9	-145
Cc1cc(NC(=O)CSc2ccc3ccccc3c2)no1	30	0	13	53*
CC(C)c1ccccc1NC(=O)C1CC(=O)N(C2CCCC2)C1 (stereo unspecified)	x	x	8	x
Cc1ccc(N2C(=O)C3C(C2=O)C(C(=O)c2ccc(Cl)cc2)N2CCCC32)cc1 (stereo unspecified)	-9	-3	72*	9
COc1cc(NC(=O)c2cc3ccccc3cc2O)c(OC)cc1Cl	-32	x	-8	61*
CCN(CC)S(=O)(=O)c1ccc(NC(=O)Nc2cccc(C(F)(F)F)c2)cc1	101*	0	-6	3
COc1ccc(C2(NC(C)=O)CCN(C(=O)c3ccco3)CC2)cc1	-8	40*	6	2
Cc1cc(C)c(S(=O)(=O)NCC(CCC(=O)O)C(F)(F)F)c(C)c1 (stereo unspecified)	4	-3	0	2
Cc1nc(NC(=O)c2ccccc2)sc1-c1csc(Nc2ccc(C(=O)O)cc2)n1	91*	x	x	90*
COc1cccc(-n2cnnc2SC(C)C(=O)NC2CCCC2)c1 (stereo unspecified)	x	x	5	x
O=C(O)CC(NC(=O)COc1ccc(Cl)cc1Cl)C(=O)O (stereo unspecified)	72*	-2	14	20
Cc1nn(CCC(=O)O)c2nc(-c3cccnc3)cc(C(F)(F)F)c12	45	0	-5	25
O=[N+]([O-])c1ccc(/C=N/Nc2ccnc3cc(Cl)ccc23)o1	x	x	-56	x
O=C1c2cccnc2C(Nc2ccc(F)c(Cl)c2)N1Cc1cccs1 (stereo unspecified)	52*	0	10	31
O=[N+]([O-])c1c(NCCCO)cc(Sc2nc3ccccc3s2)c2nonc12	-39	5	60*	50
CCC(/C=C1\Sc2ccc(OC)cc2N1CC)=C\c1sc2ccc(OC)cc2[n+]1CCCS(=O)(=O)[O-]	-35	5	13	36
CC(O)CN(CCC(N)=O)CCC(N)=O (stereo unspecified)	52*	-1	0	15
Cc1nn(C)cc1S(=O)(=O)Nc1ncccn1	x	x	4	x
SMILES	Mcl1-Bid inh	Bim-Mcl-1	MCL1-BIM inh	Mcl1-Noxa inh
O=C(NCc1cccnc1)/C(=C\c1ccc(-c2ccc(Br)cc2)o1)S(=O)(=O)c1ccccc1	52*	4	2	39
Cc1cccc(N2C(=O)/C(=C/c3ccccn3)SC2=S)c1	-10	x	-5	-14
CN(C)c1cc(NC(=O)CN2CCCC2)c2ccccc2n1	37	x	4	54*
COc1ccc(CNC(=O)Cc2cccs2)cc1	x	x	2	x
COc1ccccc1CNC(=O)c1cnccn1	-53	2	18	68*
CCCN1CCN(CCCNC(=O)Cn2nc(C)n3c(cc4cc(F)ccc43)c2=O)CC1	x	x	-2	x
Cc1c(F)cccc1NS(=O)(=O)c1ccc2c(c1)c(=O)n(C)c(=O)n2C	2	1	8	16
